GALK inh – GALK (human) enzyme inhibition. recombinant GALK, Kinase-Glo ATP luminescence, 1 h. Potency, µM (highest dose often 57.5 µM), hits mostly inhibitors. 44,000 tested, under 10 active
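Human GALK (5 nM) was incubated with 35 uM ATP and 100 uM galactose in 20 mM HEPES pH 8.0 with MgCl2, NaCl, DTT and BSA for 1 h at room temperature. Remaining ATP was measured by Kinase-Glo Plus luminescence.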
B2AR arrestin ag – agonists recruiting beta-arrestin to human beta2-adrenergic receptor; P07550; HTLA Tango cells, beta-arrestin recruitment, luciferase luminescence, 18 h; Potency, µM (doses to about 46.1 µM), hits mostly activators; 44,000 tested, under 10 active; AID 1347077
Target sequence (P07550 whole entry, looked up): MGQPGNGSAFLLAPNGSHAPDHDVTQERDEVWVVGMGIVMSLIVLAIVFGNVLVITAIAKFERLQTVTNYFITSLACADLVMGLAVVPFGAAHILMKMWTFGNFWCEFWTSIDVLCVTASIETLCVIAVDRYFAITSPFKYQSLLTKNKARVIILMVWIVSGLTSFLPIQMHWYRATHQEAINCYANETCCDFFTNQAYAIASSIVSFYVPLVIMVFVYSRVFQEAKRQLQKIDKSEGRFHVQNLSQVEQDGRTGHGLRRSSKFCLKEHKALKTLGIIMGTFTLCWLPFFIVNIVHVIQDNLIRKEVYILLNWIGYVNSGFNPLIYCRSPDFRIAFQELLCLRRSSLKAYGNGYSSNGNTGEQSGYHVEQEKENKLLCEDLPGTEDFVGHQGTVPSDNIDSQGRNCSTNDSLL
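Tango cell line, 1% FBS DMEM; cpd titration up to 46 microM; 18 hr, 37 degrees C, 5% CO2. Luciferin/ATP substrate mix added, 15 min RT, luminescence. %Activity, CRC fitting, curve-class categorization.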
GALC G270D act – galactocerebrosidase G270D activity enhancement, cell-based; P54803; 145M-Twi-hGALC-G270D cells (Twitcher mouse brain line with human GALC G270D), HMU-beta-Gal fluorescence, 48 h; Potency, µM (titrated, usually from 57.5 µM), usual class: activators; 0.1% of 45,000 active; also: nearly all actives have a fitted effect of over 65% in size
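Fluorogenic HMU-b-Gal hydrolysis (0.1 mM final, pH 5.2 citrate-phosphate with 1 mg/mL sodium taurocholate; carbonate stop buffer) measures mutant GALC activity after compound treatment of live 145M-Twi Twitcher brain cells stably carrying human GALC-G270D, with wild-type GALC line alongside; activation sought.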
NTMT1 inhibitor – inhibitors of human N-terminal methyltransferase NTMT1; NTMT1 MTase-Glo SAH luminescence, purified enzyme; Q9BV86; Potency, µM (series often up to 114 µM), actives largely listed as inhibitors; 2.5% of 59,000 active; also: nearly all actives have a fitted effect of over 65% in size
Target sequence (Q9BV86 whole entry, looked up): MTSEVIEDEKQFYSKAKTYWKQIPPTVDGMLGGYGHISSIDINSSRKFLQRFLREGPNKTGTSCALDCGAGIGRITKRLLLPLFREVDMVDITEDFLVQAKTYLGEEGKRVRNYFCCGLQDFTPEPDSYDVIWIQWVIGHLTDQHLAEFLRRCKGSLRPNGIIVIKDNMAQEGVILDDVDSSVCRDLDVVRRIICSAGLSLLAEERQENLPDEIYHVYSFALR
GPR32 ag – GPR32 (DRV1) agonism, beta-arrestin recruitment; CHO-K1 GPR32 beta-arrestin PathHunter luminescence, 90 min; zero percent set by DMSO-only wells; activation, % at 76.9 µM; 2.5% of 48,000 active; AID 1346428;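 active = activation of at least 60% and not above a set upper limit, about 1 call in 100 departs from these limits; inconclusive = activation of 40% to 60%, or above that upper limit; inactive = activation under 40%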
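Agonism was scored as beta-arrestin recruitment to ProLink-fused GPR32 in stably transfected CHO-K1 cells, giving a chemiluminescent beta-Gal signal; compounds were incubated 90 min at 37 °C.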
Hits are given with their value; . = inactive; ? = inconclusive; / = no result given; ! = not confirmed by another sample. In the library only some 3.6% were active in any assay of this set; here they are far more common. Unless noted, calls follow the shape of the dose curve; as a rule, active = well fitted curve in the direction sought with a large enough effect; inconclusive = small, poorly fitted or top-dose-only effect, or another doubt; inactive = no such curve, though single readings can be large; an effect the other way counts as inactive or inconclusive.

SMILES | GALK inh | B2AR arrestin ag | GALC G270D act | NTMT1 inhibitor | GPR32 ag
Cc1oc2ncnc(N3CCCCC3)c2c1C(=O)Nc1cccc(Cl)c1C | . | . | . | 89.1µM | .
CCc1c(C)nc2nncn2c1NCc1ccc(Cl)cc1 | . | . | . | . | 65.7
CCN(CC)CCCC(C)Nc1c2ccc(Cl)cc2nc2ccc(OC)cc12 (stereo not given) | / | / | . | 44.7µM! | .
O=c1c2ccccc2nc2sc(Nc3cccc(N4CCNCC4)c3)nn12 | / | / | / | 50µM! | /
Fc1cccc(CN2CCc3nc(Nc4ccc5c(c4)OCCO5)ncc3C2)c1F | . | . | . | . | .
NC(=O)C1=CC2C3C=CC2C(OC3=O)O1 (stereo not given) | / | / | / | . | /
CCOC(=O)c1ccc(Nc2nc3ccccc3nc2NS(=O)(=O)c2ccc(Cl)cc2)cc1 | . | . | . | . | ?
COc1cccc(CN2CCc3nc(Nc4ccc5c(c4)OCCO5)ncc3C2)c1OC | . | . | . | . | 86
CN1CCN(c2cccc(CNc3nn4c(=O)c5ccccc5nc4s3)c2)CC1 | / | / | / | . | /
C[C@]1(C(=O)Nc2ccc(F)nc2)CCCN1c1nc(Nc2cc(C3CC3)[nH]n2)c2cccn2n1 | / | / | / | . | /
C#Cc1cccc(Nc2nc3cc(C(=O)O)ccc3c3cncnc23)c1 | / | / | / | 25µM | /
CCCCNC(=O)Nc1ccc2c(c1)N(C)C(=O)c1ccccc1S2 | . | . | . | 89µM | .
COC(=O)C1=C(C)NC(COC(N)=O)=C(C(=O)OC(C)C)C1c1cccc(Cl)c1Cl (stereo not given) | / | / | . | ? | 86
Cc1cc(N2CCN(C)CC2)nc2ccc(NC(=O)Nc3ccc(F)cc3)cc12 | . | . | . | ? | .
Cc1cc(C)cc(NC(=O)c2cccc(C(=O)Nc3cc(C)cc(C)c3)c2)c1 | . | . | / | / | .
CCN(CC)CCCCCCNc1cc(OC)cc2c(C)ccnc12 | / | / | / | . | /
CC(C)(C)c1ccc(-c2ccc(=O)n(CC(=O)NCCc3ccccc3)n2)cc1 | / | / | / | . | /
c1cncc(-c2ccc(CNc3nc(N4CCCC4)nc4ccccc34)cc2)c1 | / | / | / | 40µM | /
CCOC(=O)c1c(C)[nH]c(C)c1S(=O)(=O)N1CCN(c2cccc(C(F)(F)F)c2)CC1 | . | . | 1.12µM | . | .
CC(=O)c1ccc2c(c1)c1cc(C(C)=O)ccc1n2CCNC(C)C | / | / | / | . | /
O=C(NCCc1ccccc1)c1cc(Nc2ccccc2)nc2ccccc12 | . | . | . | . | .
CC(=O)Nc1nc(-c2ccc3c(c2)CCN3C(=O)c2ccccc2C)c(C)s1 | / | / | / | . | /
Cc1c(Cl)ccc2sc(N3CCN(C(=O)C4CC4)CC3)nc12 | . | . | . | ? | 76
COc1cc(N2CCC(N3CCN(C)CC3)CC2)ccc1Nc1ncc(Cl)c(Nc2ccccc2S(=O)(=O)C(C)C)n1 | / | / | / | 25µM! | /
CCNCCS(=O)(=O)NC[C@@]1(c2ccccc2)SC(NC(=O)C(C)(C)C)=NN1C(=O)C(C)(C)C | / | / | / | . | /
SMILES | GALK inh | B2AR arrestin ag | GALC G270D act | NTMT1 inhibitor | GPR32 ag
CCCCCCOc1cc2c(cc1N(C)c1ncc(C(=O)O)cn1)C(C)(C)CCC2(C)C | / | / | / | . | /
COCCNc1cc2c(cc1[S+](=O)([O-])Nc1ccc(C)c(C)c1)CCC(=O)N2 | / | / | / | . | /
CN(C)c1ccc2cc(C(=O)N[C@@H](CCCN=C(N)CCl)C(=O)NCc3ccccc3)ccc2c1 | / | / | / | 5.6µM | /
COc1ccc(C(=O)Nc2ccccc2)cc1S(=O)(=O)Nc1ccc(Br)cc1 | . | . | . | . | 90
Cc1cccc(N2CCN(C(=O)c3c(C)oc4ncnc(N5CCCCC5)c34)CC2)c1C | . | . | . | . | 85.1
COc1cc(C(=O)O)ccc1NC(=O)[C@@H]1N[C@@H](CC(C)(C)C)[C@](C#N)(c2ccc(Cl)cc2F)[C@H]1c1cccc(Cl)c1F | / | / | / | 11µM | /
Cc1c(-c2ccc3c(c2)OCO3)oc2ccc(C(O)C(C)O)cc12 (stereo not given) | / | / | / | . | /
COc1cccc(NC(CNS(=O)(=O)c2ccc(Cl)cc2)c2ccccc2)c1 (stereo not given) | . | . | . | . | 77.4
O=S(=O)(NCC(Nc1ccc(Cl)cc1)c1ccccc1)c1ccccc1 (stereo not given) | . | . | . | . | 108.7
O=C(Nc1ccc(F)c(Cl)c1)C1CCCN(c2cnccn2)C1 (stereo not given) | . | . | . | . | .
Cc1c(Cl)cccc1NS(=O)(=O)c1ccc(NS(=O)(=O)c2ccc3c(c2)OCCO3)cc1 | . | . | . | . | 68.2
O=c1c2ccc(C(F)(F)F)cc2nc2sc(Nc3ccc4c(c3)CCC4)nn12 | / | / | / | . | /
COc1ccc(C(=O)Nc2ccc3nc4n(c(=O)c3c2)CCCCC4)cc1OC | . | . | . | . | .
COc1ccc(OC)c(CCNC(=O)CS(=O)(=O)Cc2nc(-c3cccc(Cl)c3)oc2C)c1 | . | . | . | . | 88.0
COCCn1c(SCC(=O)Nc2ccc(F)c(Cl)c2)nc2c(oc3ccccc32)c1=O | . | . | . | 79µM | .
Cc1cccc(C(=O)Nc2ccc3oc(-c4cccc5c(Br)cccc45)nc3c2)c1 | . | . | . | . | .
CC(C)(C)OC(=O)N1CCC(C(=O)Nc2ccc([S+](=O)([O-])Nc3nccs3)cc2)CC1 | / | / | / | . | /
O=C1CCCC2=C1C(c1[nH]ncc1Cl)N=C(Nc1nc3ccccc3s1)N2 (stereo not given) | / | / | / | . | /
COCCCNC(=O)Cn1c(=O)n(-c2ccc(Cl)cc2)c(=O)c2c3c(sc21)CCCCC3 | . | . | . | . | 60
COc1ccc(OC)c(NC(=O)C2CCN(S(=O)(=O)c3ccc4c(c3)CCCC(=O)N4)CC2)c1 | . | . | . | . | 72
Cc1cc(C)cc(-c2cnc3cc(Cl)c(-c4cccc(O)c4)cc3c2OCCCN)c1 | / | / | / | . | /
C[C@H]1CNCCCN1S(=O)(=O)c1cccc2cncc(F)c12 | / | / | / | . | /
Nc1ncnc2c1ncn2[C@@H]1O[C@H](CO)[C@@H](O)[C@H]1O | / | / | . | 50µM! | .
CC(NC(=O)CSc1nc(-c2cccc(Cl)c2)nc2cc(=O)[nH]n12)c1nc2ccccc2n1C (stereo not given) | . | . | / | / | 69
CSc1ncc(C(=O)Nc2ccccc2C(F)(F)F)c(-c2ccccc2)n1 | . | . | . | 89µM | ?
SMILES | GALK inh | B2AR arrestin ag | GALC G270D act | NTMT1 inhibitor | GPR32 ag
CCCc1ccc(OCC(=O)Nc2sc3c(c2C(=O)OC)CCCCC3)cc1 | . | . | . | 89µM | .
C#CCOc1ccc2c(c1)c(-c1ccc(C(C)C)cc1)nc(=O)n2C(C)C | / | / | / | . | /
O=C(Cc1ccc(F)cc1)NCCc1csc(-c2cccc(F)c2)n1 | . | . | . | . | 103
COc1ccccc1N1CCN(CC(O)COc2cccc3ccccc23)CC1 (stereo not given) | / | / | . | ? | 97!
CC(C)NC(=O)C1CCC(n2c(NC(=O)c3ccc(F)cc3)nc3ccc(CN4CCC(C(C)(C)O)CC4)cc32)CC1 (stereo not given) | / | / | / | . | /
COc1cccc(CCc2ccccc2OCC(CN(C)C)OC(=O)CCC(=O)O)c1 (stereo not given) | / | / | . | . | 94.8
